Measured values as given in article PMC5540273 (PLoS ONE, 2017).

Tests used:
Conditions in all cases: concentration: 1 μM, replicates: in singlicate; n = 1
SRPK3 = test system: SRPK3
STK16 = test system: STK16
STK33 = test system: STK33
STK35 = test system: STK35
STK36 = test system: STK36
STK39 = test system: STK39
SYK = test system: SYK
SgK110 = test system: SgK110
TAK1 = test system: T1, TAK1
T1 construct: gene MAP3K7

TAOK1 = test system: TAOK1
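Further: KINOMEscan kinase panel screen.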

| Structure (SMILES) | %Inh (SRPK3) [%] | %Inh (STK16) [%] | %Inh (STK33) [%] | %Inh (STK35) [%] | %Inh (STK36) [%] | %Inh (STK39) [%] | %Inh (SYK) [%] | %Inh (SgK110) [%] | %Inh (TAK1) [%] | %Inh (TAOK1) [%] |
| --- | --- | --- | --- | --- | --- | --- | --- | --- | --- | --- |
| COc1ccc(Nc2ncc(C#N)c(Nc3ccccc3C(N)=O)n2)cc1N1CCN(C)CC1.Cl [GSK1558669] | 100 | 98.3 | 99.2 | 99.3 | 99.5 | 100 | 98.6 | 66 | 100 | 86 |
| O=C(Nc1n[nH]c2cc(-c3cccc(F)c3)ccc12)C1CC1 [SB-735464] | 37 | 5 | 0 | 12 | 16 | 0 | 4 | 0 | 6 | 40 |
| CSc1ccc(-c2cc3ncnc(SCC(=O)O)c3s2)cc1 | 0 | 2 | 8 | 0 | 0 | 0 | 15 | 0 | 18 | 0 |
| CC(C)(C)n1cnc2c(N)ncnc21 [SKF-97359] | 0 | 0 | 0 | 0 | 0 | 0 | 0 | 85 | 22 | 0 |
| Cc1cccc(-c2nc(-c3ccc(S(C)(=O)=O)cc3)sc2-c2ccncc2)c1 | 10 | 19 | 0 | 3 | 30 | 15 | 25 | 2 | 3 | 0 |
| C[C@@H](Oc1cc(-n2cnc3ccc(NC(=O)NC(C)(C)C)cc32)sc1C(N)=O)c1ccccc1Cl [GSK346294] | 0 | 22 | 0 | 0 | 0 | 0 | 34 | 0 | 0 | 0 |
| Cc1nnc(-c2ccc3occ(-c4ccc(C(C)O)cc4)c3c2)o1 (stereo not shown) | 0 | 12 | 0 | 32 | 19 | 0 | 14 | 25 | 25 | 0 |
| Cl.Oc1cccc(Nc2ccnc3cc(-c4ccncc4)ccc23)c1 [GW494601] | 0 | 26 | 41 | 0 | 0 | 1 | 82 | 0 | 41 | 0 |
| COc1ccc(COc2cc(-n3cnc4ccccc43)sc2C(N)=O)cc1 [GSK1024304] | 17 | 0 | 13 | 0 | 0 | 0 | 26 | 0 | 0 | 0 |
| Nc1nccc(-c2c(-c3ccc(F)cc3)ncn2C2CCN(CC(F)(F)F)CC2)n1 [SB-236560] | 6 | 0 | 0 | 0 | 26 | 0 | 0 | 0 | 21 | 0 |
| O=c1cc(N2CCOCC2)nc2n(Cc3cccc(C(F)(F)F)c3)ccn12 [GSK2297543] | 0 | 0 | 0 | 0 | 0 | 0 | 27 | 0 | 0 | 0 |
| c1ccc(-c2cc(-c3c[nH]nc3-c3ccccn3)ccn2)cc1 [GW576604] | 0 | 0 | 8 | 0 | 0 | 2 | 6 | 0 | 16 | 0 |
| Fc1ccc(-c2nn3c(OCC(F)(F)F)cccc3c2-c2ccncc2)cc1 [GW514784] | 0 | 3 | 0 | 0 | 0 | 3 | 1 | 0 | 6 | 0 |
| O=C(NOCC1CC1)c1ccc(F)c(F)c1Nc1ccc(I)cc1Cl | 7 | 0 | 0 | 0 | 0 | 0 | 0 | 0 | 11 | 0 |
| N#Cc1c(N2CCOCC2)sc(-c2ccn[nH]2)c1-c1ccc(Cl)cc1 | 0 | 33 | 10 | 0 | 0 | 17 | 16 | 0 | 14 | 0 |
| Cc1cn2c(=O)cc(N3CCOCC3)nc2n1Cc1cccc(Cl)c1Cl [GSK2334006] | 0 | 14 | 4 | 3 | 0 | 17 | 21 | 0 | 0 | 0 |
| Cn1cc(-c2ccc3c(c2)CCN3C(=O)Cc2ccccc2Cl)c2c(N)ncnc21 [GSK2608885] | 0 | 34 | 18 | 95.9 | 100 | 1 | 51 | 0 | 5 | 50 |

| Structure (SMILES) | %Inh (SRPK3) [%] | %Inh (STK16) [%] | %Inh (STK33) [%] | %Inh (STK35) [%] | %Inh (STK36) [%] | %Inh (STK39) [%] | %Inh (SYK) [%] | %Inh (SgK110) [%] | %Inh (TAK1) [%] | %Inh (TAOK1) [%] |
| --- | --- | --- | --- | --- | --- | --- | --- | --- | --- | --- |
| c1ccc(-c2n[nH]cc2-c2ccnc3ccccc23)nc1 [GW271431] | 0 | 18 | 8 | 19 | 0 | 0 | 44 | 0 | 50 | 0 |
| Cn1ccc2ncnc(Oc3ccc(NC(=O)Nc4ccncc4)c(Cl)c3)c21 | 0 | 10 | 0 | 0 | 5 | 100 | 3 | 30 | 0 | 0 |
| COc1cc2c(cc1OCCN1CCN(C)CC1)ncc1c3ccc(C#N)cc3[nH]c21 | 0 | 10 | 25 | 0 | 0 | 11 | 8 | 0 | 90.6 | 0 |
| COc1cc2c(cc1OC[C@@H](O)CO)ncc1c3ccc(C#N)cc3[nH]c21 | 25 | 0 | 36 | 0 | 0 | 0 | 0 | 0 | 81 | 0 |
| CCc1nc(-c2cccc(C)c2)c(-c2ccnc(NCc3ccccc3)c2)s1 | 0 | 19 | 0 | 0 | 0 | 0 | 0 | 22 | 0 | 0 |
| NS(=O)(=O)c1cccc(-c2ccc3ncc(N4CCOCC4)nc3c2)c1 [GSK1535721] | 0 | 16 | 0 | 0 | 5 | 1 | 0 | 1 | 16 | 14 |
| O=c1cc(N2CCOCC2)nc2n(Cc3cccc(F)c3)ccn12 [GSK2297430] | 7 | 14 | 0 | 18 | 0 | 0 | 11 | 0 | 0 | 0 |
| CCn1cnc2c(N)ncnc21 [GW345098] | 18 | 12 | 10 | 0 | 5 | 0 | 3 | 0 | 4 | 16 |
| NS(=O)(=O)CCc1cccc(Nc2nccc(-c3c(-c4cccc(NC(=O)c5c(F)cccc5F)c4)nn4ccccc34)n2)c1 [GSK336735] | 55 | 28 | 0 | 90.7 | 99.9 | 1 | 74 | 0 | 27 | 73 |
| COc1ccc(Nc2nccc(N3CCC(NC(=O)Nc4cc(C)ccc4C)C3)n2)cc1 (stereo not shown) [GSK1379741] | 0 | 7 | 0 | 0 | 100 | 9 | 0 | 0 | 0 | 0 |
| O=C1NC(=O)C(N2CCc3ccccc32)=C1c1cccc(Cl)c1 [SB-408010] | 31 | 26 | 0 | 19 | 16 | 54 | 0 | 1 | 21 | 0 |
| NS(=O)(=O)c1cccc(-c2ccc3nccc(-c4cccc(S(N)(=O)=O)c4)c3c2)c1 [GW867253] | 23 | 12 | 0 | 0 | 0 | 0 | 1 | 0 | 6 | 2 |
| O=c1cc(N2CCOCC2)nc2n(Cc3cccc(Cl)c3Cl)c(C3CC3)nn12 [GSK2358994] | 0 | 10 | 0 | 0 | 3 | 0 | 0 | 0 | 0 | 0 |
| Cc1nnc(-c2ccc(C)c(-c3ccc(C(=O)Nc4ccc(NS(C)(=O)=O)cc4)cc3)c2)o1 [GW702865] | 3 | 0 | 0 | 0 | 24 | 14 | 33 | 4 | 4 | 0 |
| O=C(c1ccc(-c2cc(-c3c[nH]nc3-c3ccccn3)ccn2)cc1)N1CCOCC1 [GW812171] | 4 | 0 | 0 | 0 | 2 | 18 | 0 | 32 | 10 | 0 |
| O=C(NCCCN1CCOCC1)c1cccc(Nc2nccc(Nc3ccc(Oc4ccccc4)cc3)n2)c1 [GW663929] | 0 | 64 | 10 | 34 | 33 | 23 | 0 | 0 | 19 | 0 |
| NCC(NC(=O)c1cc(-c2cn[nH]c2)c(-c2ccnc3[nH]ccc23)s1)c1ccccc1.O=C(O)C(F)(F)F.O=C(O)C(F)(F)F (stereo not shown) [GSK1325775] | 37 | 46 | 79 | 0 | 0 | 9 | 0 | 66 | 78 | 91.9 |
